AI-2 QS modul: modulators of Vibrio harveyi AI-2 quorum sensing system. Vibrio harveyi JMH597 AI-2 luminescence/OD600 ratio, 9 h; active compounds read low; strain lacks LuxN and CqsS sensors; 0 = neutral-control median. activity change, % at 7.5 µM. 300,000 compounds, 0.4% hits. AID 2094; in the data active = activity change below about -75%, passing the limit was not always enough;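 also: luminescence divided by OD600 gain over 9 h not by final OD600 alone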
HSP90 inh: blocks HSP90-mediated luciferase refolding in reticulocyte lysate; Rabbit reticulocyte lysate, luciferase refolding luminescence, 3 h; inhibition, % at 5.6 µM; 290,000 compounds, 0.91% hits; AID 1789;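 active = inhibition above the screen-wide mean plus 3 SD, computed separately per campaign, cut at about 16% in these data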;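 also: 0% = DMSO wells and 100% = 60 µM geldanamycin wells; inhibitors lower the luminescence because luciferase stays unfolded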
HSF1 inhib: HSF1 inhibition; NIH3T3-HGL HSE-luciferase, MG132-induced, luminescence 8 h; active compounds read low; activity change, negative = inhibition, % at 7.5 µM (by protocol); 300,000 compounds, 0.77% hits;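 active = more than half of replicate wells show activity change below -50%, luminescence cut by over half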;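 also: luciferase reports HSF-1 transcriptional activity via heat shock element; 0% = median of DMSO wells and -100% = zero luminescence signal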
SMARCA2 activ: increases SMARCA2 function in MMTV reporter cells | MG213 cells, MMTV-luciferase reporter, dexamethasone, overnight | activation, % at 9.1 µM | 370,000 compounds, 1% hits; in the data active = activation above about 7.8%;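 also: 0% = vehicle wells and 100% = reference activator wells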
PG9 binder: binds the HIV-1 gp120 antibody PG9; TR-FRET gp120-PG9 antibody binding; inhibition, % at 6.7 µM; 360,000 compounds, 0.43% hits; AID 624416; in the data active = inhibition above about 8.5%
GAA850 FXN act: activators of GAA850 frataxin (FXN) promoter. HEK293 lucGAA850 FXN promoter luciferase reporter, 24 h; percent of 10 µM SAHA response. activation, % at 6 µM. 360,000 compounds, 0.56% hits. AID 540364;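 active = activation above the average of all compounds screened plus 3 SD, cutoff fixed separately per campaign, cut at about 7.5% in these data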;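 also: 0% = DMSO wells and 100% = 10 µM SAHA wells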
SMARCA2 conf: SMARCA2 activation, confirmation screen | MG213 cells, MMTV-luciferase with dexamethasone, luminescence, overnight; MG213 cells expressing E1A, Rb sequestered; DMSO wells 0%, reference activator 100% | 3,500 compounds, 30% hits | activation, % at 9.1 µM | shares compounds with SMARCA2 activ;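 active = activation above its plate's cutoff, the mean activation of tested wells plus 3 SD, cut at about 7.9% in these data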
VP16 Luc act: counter-screen for SMARCA2 activators: GAL4-VP16 luciferase reporter activation. shares compounds with SMARCA2 activ. HEK293 GAL4-VP16 pG5luc reporter, luciferase luminescence; scaled: DMSO wells 0%, SAHA wells 100%. activation, % at 9.1 µM. 3,500 compounds, 41% hits. AID 686939;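 active = activation above the solvent-only control well mean plus 3 SD, averaged across control plates, cut at about 5.2% in these data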
* hit, by the source's call. Hits are enriched below; roughly 3.4% of the tested compounds scored in any of these assays.

For CC1=Nc2cc([N+](=O)[O-])ccc2NC(C)(C)C1 the results were AI-2 QS modul 0, HSP90 inh 0, HSF1 inhib 4, SMARCA2 activ 11*, PG9 binder 0, GAA850 FXN act 6, SMARCA2 conf 6 and VP16 Luc act 2.
COc1cccc(NC(=O)CN(C)C(=O)CNC(=O)c2ccc(C)s2)c1 was read as SMARCA2 activ -1, PG9 binder -1 and GAA850 FXN act 1.
CCCOC(=O)CC1C(=O)NCCN1Cc1ccccc1C (configuration not stated) was read as AI-2 QS modul -4, HSP90 inh 2, HSF1 inhib 1, SMARCA2 activ 9.5*, PG9 binder 1, GAA850 FXN act -1, SMARCA2 conf -3 and VP16 Luc act 0.
CCOC(=O)C1=C(C(=O)OCC)C2N(Cc3ccc(C(F)(F)F)cc3)c3ccccc3[C@@]23C[C@@H](C(=O)OC)N(S(=O)(=O)c2ccc(OC)cc2)C3=N1 (some centres not stated) was read as SMARCA2 activ 2 and PG9 binder -2.
For COc1cccc2c1CCc1c-2nc2ccccc2c1C(=O)O the results were AI-2 QS modul 12, HSP90 inh 5, HSF1 inhib 7, SMARCA2 activ 11*, PG9 binder 0, GAA850 FXN act 2, SMARCA2 conf 8.2* and VP16 Luc act 5.9*.
Screening CCN(CC)C(=O)CSc1nnc(-c2ccc(C(C)(C)C)cc2)n1Cc1ccco1 returned SMARCA2 activ -5.
For COC(=O)[C@]12C[C@H](CC(=O)NCCCN3CCCC3=O)C(=O)N(Cc3cccc4ccccc34)C1=C[C@H](C1CCCC1)O[C@@H]2C the results were SMARCA2 activ -1.
Screening COc1cccc(C(=O)NCCN2CCC(n3c(=O)[nH]c4ccccc43)CC2)c1 returned SMARCA2 activ 2 and PG9 binder 3.
For CN1OC[C@@H]2CN(C(=S)NCCc3ccccc3)[C@H](c3ccc(-n4ccnc4)cc3)C[C@@H]21 the results were SMARCA2 activ 8.4*, PG9 binder 1, SMARCA2 conf 1 and VP16 Luc act 1.
For O=C(COc1ccccc1)NNc1nc2c(F)cc(F)cc2s1 the results were AI-2 QS modul 15, HSP90 inh 6, HSF1 inhib 7, SMARCA2 activ -1, PG9 binder 2 and GAA850 FXN act -1.
`C[C@H]1CN(S(=O)(=O)C(C)(C)C)[C@H](CCO)/C1=C\CCO` gave SMARCA2 activ -5 and PG9 binder 1.
For COc1ccc(/C=N/NC(=O)OC(C)(C)C)cc1OC the results were AI-2 QS modul 10, HSP90 inh -1, HSF1 inhib -2, SMARCA2 activ 8.4*, PG9 binder -4, GAA850 FXN act 3, SMARCA2 conf -1 and VP16 Luc act 1.
COc1ccc2nc(C)cc(N/N=C/c3cccc(OC)c3O)c2c1 was read as AI-2 QS modul 12, HSP90 inh -2, HSF1 inhib 29, SMARCA2 activ 27*, PG9 binder -9, GAA850 FXN act 1, SMARCA2 conf 20* and VP16 Luc act 2.
Screening COCCCNC(=O)C[C@H]1C[C@@]2(C(=O)OC)C(=C[C@H](C(C)C)O[C@@H]2C2CC2)N(Cc2cccc3ccccc23)C1=O returned SMARCA2 activ -3.
Screening CC(C)c1cc(C(=O)NCc2ccco2)no1 returned AI-2 QS modul 26, HSP90 inh -1, HSF1 inhib 0, SMARCA2 activ 9.0*, PG9 binder -1, GAA850 FXN act 2, SMARCA2 conf 8 and VP16 Luc act 7.3*.
CCC1CSC(=Nc2ccc(C)cc2)N1C(=O)CN1C(=O)NC2(CCCC2)C1=O (configuration not stated) was read as AI-2 QS modul 31, HSP90 inh 5, HSF1 inhib 23, SMARCA2 activ 9.7*, PG9 binder -4, GAA850 FXN act 4, SMARCA2 conf 11* and VP16 Luc act 8.2*.
For CCOC(=O)N1CCN(Cc2ccc3c(c2)OCO3)CC1 the results were AI-2 QS modul 8, HSP90 inh 0, HSF1 inhib 0, SMARCA2 activ 3, PG9 binder -2 and GAA850 FXN act 2.
Screening CCCCC(=O)NC(c1ccc(N(CC)CC)cc1)c1ccc2cccnc2c1O (configuration not stated) returned AI-2 QS modul -43, HSP90 inh 8, HSF1 inhib -47, SMARCA2 activ -3, PG9 binder -1 and GAA850 FXN act -4.
For CCOC(=O)CSc1nc2cc3c(cc2cc1C#N)OCCO3 the results were AI-2 QS modul 11, HSP90 inh 8, HSF1 inhib -33, SMARCA2 activ 3, PG9 binder 3 and GAA850 FXN act 2.
`CN1C(=O)C[C@@](C#N)(C(=O)NCc2ccc3c(c2)OCO3)[C@H]1c1ccccc1` gave SMARCA2 activ 2.
`O=C1C(=Cc2cccs2)Oc2ccccc21` gave SMARCA2 activ 8.7*, PG9 binder -2, GAA850 FXN act 5, SMARCA2 conf 1 and VP16 Luc act 1.
For Nc1cc2ccccc2cc1NS(=O)(=O)N1CCCCC1 the results were SMARCA2 activ -2 and PG9 binder -1.
For CN(C)c1ccc(-c2noc(C3CCN(S(=O)(=O)c4cccc(C(=O)O)c4)CC3)n2)cc1 the results were AI-2 QS modul 26, HSP90 inh -6, HSF1 inhib 3, SMARCA2 activ 9.7*, PG9 binder -4, GAA850 FXN act -1, SMARCA2 conf 4 and VP16 Luc act -2.
Cc1cccc(-c2cccc3c4c([nH]c23)[C@@H]2C[C@H](N(C)C(=O)Nc3ccccc3)[C@H]([C@H](C)O)CN2CC4)c1 was read as SMARCA2 activ 5.
Cc1ccc2cc3c(N)c(C(=O)N4CCOCC4)sc3nc2c1 was read as AI-2 QS modul 17, HSP90 inh -2, HSF1 inhib 29, SMARCA2 activ 9.5*, PG9 binder -11, GAA850 FXN act -3, SMARCA2 conf 14* and VP16 Luc act 14*.
